In PubChem BioAssay (Tox21):
Values joined by “and” are separate entries in the source; they are usually repeats but may differ in a detail not shown here. Equal entries are not always repeated. Results filed as inconclusive are left out. Active and inactive are the calls of the source. Unless noted, calls come from the whole dose curve.

What was measured:
[1] = Nuclear factor erythroid 2-related factor 2/antioxidant responsive element (Nrf2/ARE) small molecule agonists: qHTS cell viability counter screen in human keratinocytes (AID 1919968; active = well fitted curve in the direction sought with a large enough effect in the repeat runs; an effect the other way counts as inactive or inconclusive; note: nearly all actives have a fitted effect of over 55% in size)
Method in brief: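 Cytotoxicity was multiplexed with the Nrf2/ARE luciferase assay in the same wells. Stably transfected HaCaT keratinocytes were treated with test compounds for 23 h at 37 C. Cell viability was then measured by CellTiter-Fluor fluorescence.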

[2] = G protein-coupled receptor (GPCR) small molecule agonists, calcium flux assay: HEK293 wild type cell line counter screen (AID 1920065)
Method in brief: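 Seed cells, incubate 18 h (37 C, 5% CO2); add calcium dye, 1 h at 37 C; pin-transfer compounds, ATP control or DMSO; read fluorescence 480/540 nm each second for 3 min.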

[3] = p53 small molecule agonists, cell-based qHTS assay with human liver microsomes (AID 1963577);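 note: p53 response element beta-lactamase reporter cells with liver microsomes plus NADPH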
Method in brief: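 HLM-supplemented p53RE-bla reporter assay: 16 h compound exposure at 37 C, microsomes and NADPH each 0.5 mg/mL final, read by fluorescence intensity.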

[4] = p53 small molecule agonists, cell-based qHTS assay with human liver microsomes: qHTS cell viability counter screen (AID 1963579); note: nearly all actives have a fitted effect of over 45% in size
Method in brief: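 Viability of p53RE-bla cells is measured as CellTiter-Glo luminescence following a 16 h, 37 C incubation with compound, liver microsomes from human donors and NADPH.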

[5] = p53 small molecule agonists, cell-based qHTS assay with rat liver microsomes: qHTS cell viability counter screen (AID 1963580); note: nearly all actives have a fitted effect of over 45% in size
Method in brief: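 Cytotoxicity counter screen: intracellular ATP read by CellTiter-Glo luminescence in the p53 reporter wells. HCT-116 p53RE-bla cells were treated for 16 h at 37 C alongside rat liver microsomes and NADPH, each 0.5 mg/mL final.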

[6] = p53 small molecule agonists, cell-based qHTS assay: qHTS cell viability counter screen (AID 1963581); note: nearly all actives have a fitted effect of over 45% in size; note: potency is the fitted concentration of half-maximal effect
Method in brief: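 Viability was counter-screened in parallel with the p53 agonist reporter by measuring intracellular ATP luminescence in the same HCT-116 p53RE-bla wells after 16 h compound treatment at 37 C.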

[7] = p53 small molecule agonists, cell-based qHTS assay (AID 1963582; active = well fitted activation curve with a large enough effect in the signal ratio in the repeat runs, not every such curve was filed as active; the % refers to the signal ratio)
Method in brief: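 Cells carrying a p53-responsive bla reporter are treated with test compounds for 16 h at 37 C; beta-lactamase activity is then detected with LiveBLAzer B/G FRET substrate after 2 h at room temperature.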

[8] = biological target: 5-hydroxytryptamine receptor 2A (Homo sapiens) (UniProt P28223); assay: 5-hydroxytryptamine receptor 2A (HTR2A) small molecule antagonists, cell-based qHTS assay (AID 1963586); note: nearly all actives have a fitted effect of over 45% in size
Method in brief: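 CHO cells stably expressing human HTR2A were plated for 18 h at 37 C, then loaded with calcium dye for 1 h. Compounds were preincubated 5 min at room temperature before DOI (4 nM solution) was added. Kinetic fluorescence was read for 3 min.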

[9] = biological target: 5-hydroxytryptamine receptor 2A (Homo sapiens) (UniProt P28223); assay: 5-hydroxytryptamine receptor 2A (HTR2A) small molecule agonists, cell-based qHTS assay (AID 1963587); note: nearly all actives have a fitted effect of over 30% in size
Method in brief: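 Kinetic calcium-flux fluorescence (2 min, 1 sec intervals) after compound addition in agonist mode. HTR2A-CHO cells were cultured 18 h, then dye-loaded 1 h at 37 C.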

[10] = biological target: Muscarinic acetylcholine receptor M1 (Homo sapiens) (UniProt P11229); assay: Cholinergic receptor muscarinic 1 (CHRM1) small molecule antagonists, cell-based qHTS assay (AID 1963588); note: nearly all actives have a fitted effect of over 40% in size
Method in brief: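 Compounds were tested at 15 concentrations in three independent runs. Dye-loaded CHRM1-CHO cells were exposed 5 min at room temperature before stimulation by acetylcholine added at 50nM. Intracellular calcium was read kinetically on FDSS for 3 min.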

[11] = biological target: Muscarinic acetylcholine receptor M1 (Homo sapiens) (UniProt P11229); assay: Cholinergic receptor muscarinic 1 (CHRM1) small molecule agonists, cell-based qHTS assay (AID 1963589); note: nearly all actives have a fitted effect of over 35% in size
Method in brief: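 Cells were plated and incubated 18 h at 37 C/5% CO2, loaded with calcium dye for 1 h at 37 C, then treated with compounds in DMSO. Fluorescence was recorded kinetically at 1 sec intervals.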

[12] = cAMP Responsive Elements (CRE) small molecule agonists, cell-based qHTS assay (AID 1963590); note: potency is the fitted concentration of half-maximal effect
Method in brief: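 Cells carrying a CRE-driven beta-lactamase reporter (HEK 293T) are seeded, incubated overnight (18 h), and treated with test compounds for 3 h at 37 C; reporter activity is then detected with a FRET substrate after 2 h at room temperature.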

[13] = biological target: Beta-2 adrenergic receptor (Homo sapiens) (UniProt P07550); assay: Adrenergic beta2 receptor (ADRB2) small molecule agonists, cell-based qHTS assay (AID 1963593); note: potency is the fitted concentration of half-maximal effect;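 for activation: CHO cells stably overexpressing human ADRB2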
Method in brief: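 CHO cells stably over-expressing ADRB2 were plated overnight at 37C, then dosed with compounds plus a stimulation mix containing 100uM IBMX and 25uM Ro-20-1724 for 0.5hr at room temperature. cAMP was measured by HTRF competition, 1hr.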

[14] = biological target: D(2) dopamine receptor (Homo sapiens) (UniProt P14416); assay: Dopamine D2 receptor (DRD2) small molecule agonists, cell-based qHTS assay (AID 1963594); note: nearly all actives have a fitted effect of over 35% in size
Method in brief: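 cAMP accumulation in DRD2-HEK293 cells measured by HTRF after 1 h detection; compounds added 10 min before NKH477 (200nM […]) forskolin-analogue stimulation, 30 min at room temperature, with Ro20-1724 present at 0.1 mM final.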

[15] = biological target: D(2) dopamine receptor (Homo sapiens) (UniProt P14416); assay: Dopamine D2 receptor (DRD2) small molecule antagonists, cell-based qHTS assay (AID 1963595; active = well fitted inhibition curve with a large enough effect in the signal ratio in the repeat runs, with a control signal flat; the % refers to the signal ratio; note: potency is the fitted concentration of half-maximal effect)
Method in brief: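 Stable D2 receptor HEK293 line, 24 h after seeding. Compound preincubated 10 min, then quinpirole (12 nM) with forskolin analogue NKH477 (200 nM), 30 min, room temperature. Detection by time-resolved FRET of cAMP.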

[16] = biological target: Gonadotropin-releasing hormone receptor (Homo sapiens) (UniProt P30968); assay: Human gonadotropin-releasing hormone receptor (GnRHR) small molecule agonists, calcium flux assay in GnRHR-HEK293 cells (AID 1920063); note: nearly all actives have a fitted effect of over 35% in size; note: potency is the fitted concentration of half-maximal effect
Method in brief: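 Agonist activity was measured as intracellular calcium flux in HEK293 cells engineered to stably express human GnRHR. After dye loading for 1 hour at 37 C, compounds in DMSO were added and fluorescence was followed for 3 minutes.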

[17] = biological target: KiSS-1 receptor (Homo sapiens) (UniProt Q969F8); assay: Human kisspeptin (KISS1R) small molecule agonists, calcium flux assay in KISS1R-HEK293 cells (AID 1920064; active = well fitted curve in the direction sought with a large enough effect in the repeat runs; an effect the other way counts as inactive or inconclusive)
Method in brief: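 Agonist activity is monitored as intracellular calcium rise in engineered HEK293 cells carrying human KISS1R. Cells are dye-loaded for 1 h at 37 C before compound addition, and fluorescence is recorded for 3 min.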

[18] = p53 small molecule agonists, cell-based qHTS assay with rat liver microsomes (AID 1963578)
Method in brief: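 Quantitative HTS of the Tox21 10K library: p53RE-bla cells, rat liver microsomes plus NADPH at 0.5 mg/mL final each, 16 h at 37 C, beta-lactamase fluorescence detection.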

[19] = cAMP Responsive Elements (CRE) small molecule antagonists, cell-based qHTS assay (AID 1963591; active = well fitted inhibition curve with a large enough effect in the signal ratio in the repeat runs, not every such curve was filed as active; the % refers to the signal ratio)
Method in brief: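 Cells (CRE-bla HEK 293T, DMEM with 10% dialyzed FBS and 25 mM HEPES) are seeded and incubated 18 h. Compounds are added with NKH477 agonist at 0.25 uM final for 3 h, then FRET substrate for 2 h.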

[20] = biological target: Beta-2 adrenergic receptor (Homo sapiens) (UniProt P07550); assay: Adrenergic beta2 receptor (ADRB2) small molecule antagonists, cell-based qHTS assay (AID 1963592); note: series mostly up to about 92 µM; nearly all actives have a fitted effect of over 50% in size
Method in brief: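 Assay format: CHO-ADRB2 cells, 18-20hr seeding at 37C/5% CO2, then compound plus 1nM isoproterenol agonist mix for 0.5hr RT. Homogeneous time-resolved fluorescence cAMP detection after 1hr, expressed as 665/615 nm ratio.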

Measured: Potency

Muscarinic acetylcholine receptor M1 (Homo sapiens), sequence (P11229 whole entry, looked up): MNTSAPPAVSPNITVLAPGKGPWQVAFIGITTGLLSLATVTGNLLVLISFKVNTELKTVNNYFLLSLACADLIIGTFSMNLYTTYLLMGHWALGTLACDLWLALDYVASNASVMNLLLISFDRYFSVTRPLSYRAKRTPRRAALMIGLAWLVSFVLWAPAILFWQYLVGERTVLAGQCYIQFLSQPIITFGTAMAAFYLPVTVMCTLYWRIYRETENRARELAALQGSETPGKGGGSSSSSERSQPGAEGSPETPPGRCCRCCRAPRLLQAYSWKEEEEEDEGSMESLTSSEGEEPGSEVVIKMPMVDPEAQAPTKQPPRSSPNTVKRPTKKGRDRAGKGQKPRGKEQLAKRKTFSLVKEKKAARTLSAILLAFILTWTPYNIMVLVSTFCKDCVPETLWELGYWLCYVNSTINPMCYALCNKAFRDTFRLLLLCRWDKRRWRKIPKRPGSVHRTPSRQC
5-hydroxytryptamine receptor 2A (Homo sapiens), sequence (P28223 whole entry, looked up): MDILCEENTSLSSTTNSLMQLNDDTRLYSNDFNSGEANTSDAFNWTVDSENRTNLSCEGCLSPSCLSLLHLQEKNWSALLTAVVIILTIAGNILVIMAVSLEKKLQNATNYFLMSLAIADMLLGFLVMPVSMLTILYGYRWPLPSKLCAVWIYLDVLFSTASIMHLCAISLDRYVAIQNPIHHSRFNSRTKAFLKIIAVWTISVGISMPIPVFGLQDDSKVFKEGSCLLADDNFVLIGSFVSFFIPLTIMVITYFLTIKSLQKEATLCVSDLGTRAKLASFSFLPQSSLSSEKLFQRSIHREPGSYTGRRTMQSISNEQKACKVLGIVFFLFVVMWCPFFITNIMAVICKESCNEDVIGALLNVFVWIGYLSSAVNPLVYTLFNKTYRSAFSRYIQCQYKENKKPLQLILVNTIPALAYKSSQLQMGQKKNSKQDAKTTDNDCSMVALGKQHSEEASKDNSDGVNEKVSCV
Gonadotropin-releasing hormone receptor (Homo sapiens), sequence (P30968 whole entry, looked up): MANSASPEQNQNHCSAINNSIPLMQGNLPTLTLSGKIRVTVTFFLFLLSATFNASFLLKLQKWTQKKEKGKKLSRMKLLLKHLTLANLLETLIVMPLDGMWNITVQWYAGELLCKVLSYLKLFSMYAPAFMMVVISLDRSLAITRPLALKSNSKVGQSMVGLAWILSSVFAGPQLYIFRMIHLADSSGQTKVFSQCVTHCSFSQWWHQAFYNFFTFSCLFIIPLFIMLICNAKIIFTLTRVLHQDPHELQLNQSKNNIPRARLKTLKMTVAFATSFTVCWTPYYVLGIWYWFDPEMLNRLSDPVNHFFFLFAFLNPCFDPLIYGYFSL
Beta-2 adrenergic receptor (Homo sapiens), sequence (P07550 whole entry, looked up): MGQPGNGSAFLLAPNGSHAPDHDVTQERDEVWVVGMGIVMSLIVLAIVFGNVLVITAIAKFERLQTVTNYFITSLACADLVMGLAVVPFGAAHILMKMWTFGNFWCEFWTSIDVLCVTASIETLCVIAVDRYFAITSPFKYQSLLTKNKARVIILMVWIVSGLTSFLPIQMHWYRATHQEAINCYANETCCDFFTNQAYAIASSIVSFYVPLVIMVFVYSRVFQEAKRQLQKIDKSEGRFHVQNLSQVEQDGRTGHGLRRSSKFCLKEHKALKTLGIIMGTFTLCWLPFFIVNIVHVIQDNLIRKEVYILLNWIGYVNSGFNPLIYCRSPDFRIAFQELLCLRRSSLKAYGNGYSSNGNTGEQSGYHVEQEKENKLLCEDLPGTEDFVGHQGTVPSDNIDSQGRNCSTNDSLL
KiSS-1 receptor (Homo sapiens), sequence (Q969F8 whole entry, looked up): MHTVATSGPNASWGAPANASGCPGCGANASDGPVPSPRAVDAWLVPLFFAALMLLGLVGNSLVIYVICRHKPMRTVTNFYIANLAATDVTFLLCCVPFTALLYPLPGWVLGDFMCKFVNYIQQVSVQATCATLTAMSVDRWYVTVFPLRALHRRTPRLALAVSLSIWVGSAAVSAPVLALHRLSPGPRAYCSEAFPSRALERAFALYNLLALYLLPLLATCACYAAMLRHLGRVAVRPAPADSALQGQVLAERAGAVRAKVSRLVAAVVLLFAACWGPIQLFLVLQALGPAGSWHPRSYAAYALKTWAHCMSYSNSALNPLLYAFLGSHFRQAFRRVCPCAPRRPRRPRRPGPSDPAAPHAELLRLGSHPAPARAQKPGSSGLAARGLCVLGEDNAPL
D(2) dopamine receptor (Homo sapiens), sequence (P14416 whole entry, looked up): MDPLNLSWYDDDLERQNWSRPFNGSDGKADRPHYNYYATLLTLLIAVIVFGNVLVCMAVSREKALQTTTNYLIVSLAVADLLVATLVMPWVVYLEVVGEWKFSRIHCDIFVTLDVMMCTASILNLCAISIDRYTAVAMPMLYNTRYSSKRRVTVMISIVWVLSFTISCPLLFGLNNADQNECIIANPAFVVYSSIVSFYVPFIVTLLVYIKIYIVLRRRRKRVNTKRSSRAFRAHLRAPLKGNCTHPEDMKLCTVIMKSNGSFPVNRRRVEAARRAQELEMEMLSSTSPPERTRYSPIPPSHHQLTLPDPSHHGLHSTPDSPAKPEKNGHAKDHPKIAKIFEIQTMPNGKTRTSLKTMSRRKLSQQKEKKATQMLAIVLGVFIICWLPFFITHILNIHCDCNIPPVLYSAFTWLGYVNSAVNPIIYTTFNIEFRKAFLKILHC

C=C[C@@]1(C)CC(=O)[C@]2(O)[C@@]3(C)[C@@H](O)CCC(C)(C)[C@@H]3[C@H](O)[C@H](OC(C)=O)[C@@]2(C)O1
active: [12] 243 nM and 298 nM | [13] 0.119 µM | [15] 30.6 nM and 944 nM
not listed: [16] | [17] | [18] | [19] | [20]
inactive: all other assays above

Brc1ccc(Oc2ccc(Br)cc2)cc1
inactive: all assays above

CCCCOC(=O)CCCCCCCCC(=O)OCCCC
not listed: [13]
inactive: all other assays above

O=C(O)Cc1c[nH]c2ccccc12
not listed: [9]
inactive: all other assays above

CCOc1ccc(NC(=O)CC(C)O)cc1 (stereo not given)
not listed: [16] | [17]
inactive: all other assays above

CC(C)c1cccc(C(C)C)c1
not listed: [3] | [7] | [9] | [16] | [18]
inactive: all other assays above

CCc1nc(N)nc(N)c1-c1ccc(Cl)cc1
active: [16] 39.5 µM | [6] 13.1 µM
not listed: [9]
inactive: all other assays above
